# The list is not random: actives were taken first. Their share in the collection is about 18%.
# DT40 TDP1 no CPT: qHTS for Inhibitors of human tyrosyl-DNA phosphodiesterase 1 (TDP1): qHTS in cells in absence of CPT; Potency, µM (highest dose often 46.2 µM), without a hit: at the top dose activity change, negative = growth inhibition, usual class: inhibitors; 15% of 420,000 active; AID 686978, 2013; DT40 Tdp1-/- hTDP1 cells, no CPT, ATP luminescence, 48 h; further: potency means the concentration at half of the fitted maximal effect; nearly all actives have a fitted effect of over 55% in size
#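 Readout: luminescence from CellTiter-Glo after 30 min in the dark at RT. Cells: DT40 Tdp1-/- with stable hTDP1, 400/well. Exposure: compounds alone, ≥48 hr, 37 °C.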
# IL-1B inflam inh: blocks inflammasome-driven IL-1 beta release; THP-1 LPS/ATP IL-1B secretion, AlphaLISA, 16 h; stronger effect = lower value; activity change, % at 57.5 µM; 4.7% of 360,000 active; in the data active means activity change below about -50%; inconclusive means mostly about -30% to -49%
#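 THP-1 cells pretreated 1 hr with compounds (up to 57.5 uM final), then stimulated with LPS (250 ng/mL final) plus ATP (1.25 mM final); secreted IL-1B measured by AlphaLISA after 16 hr, decreased signal indicating inhibition.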
# LDHA block: inhibitors of human lactate dehydrogenase A; P00338; purified LDHA, NADH/diaphorase-resazurin fluorescence; stronger effect = lower value; activity change, % (values are at about 110 or 230 µM); 0.15% of 480,000 active; AID 1347041; in the data active means activity change below about -30%; inconclusive means mostly about -25% to -30%;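 further: plate controls were DMSO wells for no effect and wells without enzyme for full effect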
#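 Remaining NADH was detected by diaphorase (0.133 mg/mL) converting 37 µM resazurin to fluorescent resorufin, read at 0 and 20 minutes. The preceding 5-minute room-temperature reaction used 2 nM LDHA, 0.2 mM sodium pyruvate and 0.06 mM NADH at pH 7.4.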
# VP16 counter: inhibits Gal4-VP16 luciferase reporter, ROR gamma counter-screen; AID 2546; Drosophila S2 Gal4-VP16 UAS-luciferase, luminescence, 20 h; 3.5% of 310,000 active; Potency, µM (top dose mostly 53.6 µM), inactives show at the top dose activity, negative = inhibition, hits mostly inhibitors;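 further: Gal4-VP16 expression switched on by copper sulfate through the metallothionein promoter; potency means the concentration at half of the fitted maximal effect; nearly all actives have a fitted effect of over 50% in size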
# RORgamma inh: blocks mouse ROR gamma transcriptional activity; Drosophila S2 Gal4-RORgamma UAS-luciferase reporter, 20 h; AID 2551; Potency, µM (titrated, usually from 53.6 µM), inactives show top-dose activity change, negative = inhibition, most hits filed as inhibitors; 5.4% of 310,000 active; further: potency means the concentration at half of the fitted maximal effect; nearly all actives have a fitted effect of over 60% in size
# Target sequence (P51450 whole entry, looked up, the tested form may be a part): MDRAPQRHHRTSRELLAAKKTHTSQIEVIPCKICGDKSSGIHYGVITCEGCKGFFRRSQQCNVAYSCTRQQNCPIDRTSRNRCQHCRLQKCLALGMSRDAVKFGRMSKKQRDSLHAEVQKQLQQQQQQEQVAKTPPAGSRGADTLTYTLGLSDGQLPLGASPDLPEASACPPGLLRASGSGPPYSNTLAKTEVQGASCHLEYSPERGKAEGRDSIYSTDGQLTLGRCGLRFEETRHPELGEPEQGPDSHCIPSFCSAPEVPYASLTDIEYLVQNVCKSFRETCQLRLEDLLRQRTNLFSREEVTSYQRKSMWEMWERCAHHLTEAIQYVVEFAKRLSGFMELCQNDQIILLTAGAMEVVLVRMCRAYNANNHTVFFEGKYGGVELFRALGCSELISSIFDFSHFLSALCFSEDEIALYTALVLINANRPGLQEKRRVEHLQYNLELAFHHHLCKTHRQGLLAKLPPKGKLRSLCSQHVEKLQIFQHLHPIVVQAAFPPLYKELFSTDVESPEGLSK
#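 Luciferase reporter read in Schneider cells carrying Gal4-RORγ (mouse) and UAS-Photinus luciferase; cells given compound 1 h before 700 uM copper sulfate induction, then incubated 20 h at ambient temperature.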
# TDP1 cell CPT: growth inhibition of DT40 Tdp1-/-;hTDP1 cells with camptothecin (screen for TDP1 inhibitors). 12% of 420,000 active. Potency, µM (titrated, usually from 46.2 µM), without a hit: at the top dose activity change, negative = growth inhibition, hits mostly inhibitors. chicken DT40 Tdp1-/-;hTDP1 cells + 20 nM CPT, ATP luminescence, 48 h. AID 686979; further: potency means the concentration at half of the fitted maximal effect; nearly all actives have a fitted effect of over 55% in size
#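 Chicken DT40 Tdp1-/- cells complemented with human TDP1, 400 cells/well, exposed to compounds plus 20 nM camptothecin for at least 48 h at 37 C; viability read as ATP content by CellTiter-Glo luminescence.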
# * hit, by the source's call; u = inconclusive; x = no result shown. Unless noted, the call rests on the fitted dose curve; in most records, active means well fitted curve in the direction sought with a large enough effect; inconclusive means small, poorly fitted or top-dose-only effect, or another doubt; inactive means no such curve, though single readings can be large; an effect the other way counts as inactive or inconclusive. Unless noted, on the % scale 0 is the no-effect control and ±100 the full control effect.
SMILES,DT40 TDP1 no CPT,IL-1B inflam inh,LDHA block,VP16 counter,RORgamma inh,TDP1 cell CPT
O=C(COc1cccc2c1CCN(Cc1ccc(Br)cc1)C2=O)N1CCOCC1,23µM*,-63*,0,3%,31%,u
CCOC(=O)C1CCN(C(=O)Cn2nc(C)n3nc(-c4ccc(CC)cc4)cc3c2=O)CC1,u,59,-5,-5%,-1%,u
NNC(=O)c1ccc(-c2cccc([N+](=O)[O-])c2)o1,-10%,-25,-5,15%,5%,u
CCOc1cc(CNCc2ccccc2)ccc1OCc1ccc(Cl)cc1,5.8µM*,-94*,-2,-27%,u,23µM*
CCC(C)NCCCCOc1ccc(Br)cc1 (stereo not given),16µM*,-26,-19,-2%,-15%,u
CCOc1ccc(CC(=O)NNC(=S)NCCCOC)cc1OCC,x,x,5,x,x,x
COc1ccc(-c2cc(Nc3cccc(Cl)c3)nc(C)n2)cc1,x,x,-19,x,x,x
CCN(C(=O)CSc1nc(-c2ccccc2)no1)c1cccc(C)c1,1.5µM*,x,3,x,x,1.6µM*
O=C1C2CCCN2C(c2ccc(F)cc2)N1c1ccc(Cl)cc1 (stereo not given),-16%,-15,-9,0%,19%,6%
CCCCOc1ccc(C(=O)N/C(=C/c2cccc([N+](=O)[O-])c2)C(=O)O)cc1,-26%,-62*,1,-2%,-7%,-7%
COc1ccc(/C=C/c2cc[n+](C(=O)Cc3ccccc3)cc2)cc1,2.3µM*,-108*,2,-2%,45%,3.3µM*
CSc1ccc(/C=C/C(=O)Nc2cc(Cl)ccc2C)cc1,x,x,7,x,x,x
COc1ccc(-c2noc(CCC(=O)NCCCN3CCC(Cc4ccccc4)CC3)n2)cc1,15µM*,-64*,-3,u,15%,15µM*
NC(Cc1ccccc1)c1csc(NC(=O)c2cccc(OC(F)(F)F)c2)n1 (stereo not given),7.3µM*,x,5,x,x,7.3µM*
COc1cccc2cc(C(=O)NCc3ccco3)c(=O)oc12,-12%,-13,-4,-14%,-14%,-3%
O=C(CSc1nnc(-c2cccnc2)n1-c1ccccc1)Nc1ccccc1,-12%,-10,1,13%,-15%,u
O=C(Nc1ccccc1)c1cccc(N2CCCS2(=O)=O)c1,2%,x,-2,x,x,-21%
C[C@@H]1[C@H](c2ccccc2)OCCS(=O)(=O)N1Cc1ccccc1F,13µM*,x,x,x,x,u
COC(=O)c1ccc(C(NC(=O)OCc2ccccc2)/C(F)=C/[C@@H](C)C(=O)Nc2ccc(OC)cc2)cc1 (stereo not given in full),x,x,x,u,20µM*,x
N#Cc1nc(N2CCCCC2)nc(N2CCCCC2)n1,13µM*,x,0,x,x,u
COc1ccc(-c2cc3ncc(-c4ccccc4)c(N)n3n2)cc1,u,-55*,5,7.9µM*,u,u
COc1ccc(NC(=O)c2c(Nc3ccccc3)sc(C(=O)c3ccc(F)cc3)c2N)cc1,2.1µM*,0,-4,13µM*,-120%,2.3µM*
CCCOC(=O)c1ccc(Oc2coc3cc(OC)ccc3c2=O)cc1,x,x,-4,x,x,x
Cc1ccc(C)c(NC(=S)N/N=C2\CCc3ccccc32)c1,21µM*,78,0,10µM*,7.1µM*,u
COc1ccccc1CNC(=O)C1CCN(S(=O)(=O)c2ccc(N3CCCC3=O)cc2)CC1,u,1,-4,-5%,-2%,-29%
SMILES,DT40 TDP1 no CPT,IL-1B inflam inh,LDHA block,VP16 counter,RORgamma inh,TDP1 cell CPT
CN1C(=O)[C@@H]2[C@@H]3C[C@@H]([C@H]4ON=C(c5ccc(Cl)cc5)[C@@H]34)[C@@H]2C1=O,u,-5,-2,0%,24%,-12%
O=c1[nH]c(C2CCN(S(=O)(=O)c3ccc([N+](=O)[O-])cc3)CC2)nc2c1nnn2Cc1ccccc1,u,15,-9,-8%,-4%,u
Cc1ccc(NC(=O)CN2C(=O)COc3ccc(S(=O)(=O)N4CCCC4)cc32)cc1C,u,-52*,-2,2%,10%,-1%
COc1cc(CNC(C)c2ccccc2)cc(Br)c1OCc1ccccc1 (stereo not given),9.2µM*,-88*,-2,u,u,-94%
CC(Sc1nnc(N2CCOCC2)n1-c1cccc(F)c1)c1nnc(-c2cccs2)o1 (stereo not given),x,x,13,x,x,x
C/C(=N/Nc1ccc(C(=O)c2c(C)cc3ccccn23)cc1[N+](=O)[O-])c1ccc(O)cc1,u,-4,-6,x,x,18µM*
COc1ccc2cc(C3CC(c4ccco4)=NN3S(C)(=O)=O)c(Cl)nc2c1 (stereo not given),u,-2,1,0%,29%,u
N#C/C(=C/c1ccc(OC(F)F)cc1)C(=O)c1c[nH]c2cc(F)ccc12,x,x,-7,x,x,x
CC(OC(=O)c1nc(Cl)ccc1Cl)C(=O)NCc1ccccc1 (stereo not given),-10%,-22,-1,x,x,7%
COc1ccc(NC(=O)CCN2CCC(C)CC2)cc1,5%,0,-7,5%,22%,-5%
CCCn1nc(C(=O)OC(C)C(=O)NCc2ccco2)c2ccccc2c1=O (stereo not given),x,x,-13,x,x,x
CCCC1=NN(C(=O)CCc2ccccc2O)C(O)(C(F)(F)F)C1 (stereo not given),-7%,14,-7,u,u,-16%
COc1ccc(-n2c(=S)[nH]c3ccccc32)cc1,-5%,29,2,20µM*,4.5µM*,-26%
C=C(C)Cn1c(-c2ccc(OC)cc2)nc2ccccc21,15µM*,-1,-7,-5%,-40%,13µM*
O=S(=O)(c1cccc(C(F)(F)F)c1)N1CCCC1c1cccnc1 (stereo not given),u,x,-5,-4%,19%,-3%
O=S1(=O)CCO[C@H]2Cc3ccccc3[C@H]2N1Cc1ccccc1Br,23µM*,-1,-1,-4%,7%,u
COC(=O)[C@@]12C[C@@H](CC(=O)N3CCN(C(=O)C4CC4)CC3)C(=O)N(Cc3ccc4c(c3)OCO4)C1=CCC(C)(C)C2,16µM*,5,-1,x,x,u
CCN1C(=O)C(NC(C)=O)c2cc(Br)ccc21 (stereo not given),u,19,0,5%,0%,0%
O=C(Nc1cccc(Cl)c1)N1CCN(c2ccc(Cl)c(Cl)c2)CC1,x,x,12,x,x,x
COc1ccc(C2CC(=O)NC(SCC(=O)Nc3ccccc3F)=C2C#N)cc1OC (stereo not given),x,x,1,x,x,x
O=C(Nc1cccc(-n2cnnn2)c1)c1cccc(Cl)c1,u,-20,-4,7%,21%,u

# Screens as filed in PubChem.
